Results as given in PubChem BioAssay (Tox21).
Values without a mark were called inactive. The source made the active and inactive calls. The call rests on the fitted dose curve.

Target: Acetylcholinesterase (Homo sapiens) (UniProt P22303)
Test: Acetylcholinesterase (AChE) small molecule antagonists: enzyme-based qHTS assay with human liver microsomes (AID 1347399); further: nearly all actives have a fitted effect of over 60% in size
Conditions: Potency: qHTS inhibition; outcome: qHTS inhibition; series mostly up to 115 µM; activity change, negative = inhibition: at the top concentration
Procedure, shortened: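 Recombinant human AChE (50 mU/mL in the enzyme mix) and human liver microsomes (0.25 mg/mL final) were preincubated with compound and NADPH (0.25 mg/mL final) for 30 min at 37 C. Acetylthiocholine/DTNB was then added; thiocholine was read colorimetrically after 10 min at room temperature.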
On the % scale 0 is the no-effect control and ±100 the full control effect.

Chain of Acetylcholinesterase (Homo sapiens) (P22303 whole entry, looked up): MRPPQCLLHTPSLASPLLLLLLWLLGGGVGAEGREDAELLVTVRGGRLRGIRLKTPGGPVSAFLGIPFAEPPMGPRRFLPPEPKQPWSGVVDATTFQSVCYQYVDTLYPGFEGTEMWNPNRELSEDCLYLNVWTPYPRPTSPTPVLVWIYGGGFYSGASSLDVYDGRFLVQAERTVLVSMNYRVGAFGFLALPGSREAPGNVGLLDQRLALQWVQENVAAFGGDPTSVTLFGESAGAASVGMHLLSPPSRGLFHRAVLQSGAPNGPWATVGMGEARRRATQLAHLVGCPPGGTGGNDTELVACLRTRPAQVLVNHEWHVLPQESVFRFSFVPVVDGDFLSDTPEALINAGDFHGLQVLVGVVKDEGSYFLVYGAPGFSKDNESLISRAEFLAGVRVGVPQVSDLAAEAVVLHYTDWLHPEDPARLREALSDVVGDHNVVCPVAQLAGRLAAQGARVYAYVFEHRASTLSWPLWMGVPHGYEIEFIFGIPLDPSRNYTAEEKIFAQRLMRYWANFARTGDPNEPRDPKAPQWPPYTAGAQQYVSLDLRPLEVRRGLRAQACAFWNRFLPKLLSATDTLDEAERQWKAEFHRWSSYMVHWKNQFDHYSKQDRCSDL

SMILES | activity change, negative = inhibition | outcome
CC1OCCC1=O (stereo not drawn) | -0.977% | 
COc1cc(N)ccc1C | 1.23% | 
COc1ccc(-c2coc3cc(O)ccc3c2=O)cc1 | 3.89% | 
CCCCC(CC)CN (stereo not drawn) | -3.41% | 
CCCCCCCCO[C@@H]1O[C@H](CO)[C@@H](O)[C@H](O)[C@H]1O | -0.777% | 
CCN(CC)CC(=O)OCC(=O)[C@@]1(O)CC[C@H]2[C@@H]3CCC4=CC(=O)CC[C@]4(C)[C@H]3[C@@H](O)C[C@@]21C | 0.504% [at 53 µM] | 
O=C(O)c1cc(N=Nc2ccc([N+](=O)[O-])cc2)ccc1O | 29.7% | 
CC(C)CCCCCCOC(=O)CCCCC(=O)OCCCCCCC(C)C | -0.24% | 
CCOc1ccccc1O[C@H](c1ccccc1)[C@H]1CNCCO1 |  | inactive
CCO[Si](OCC)(OCC)OCC | -1.67% | 
CC(C(=O)O)c1ccc2c(c1)[nH]c1ccc(Cl)cc12 (stereo not drawn) | 1.18% [at 53 µM] | 
CC(C)CCC(=O)CCC(C)C | 0.688% | 
C/C=C/C(=O)Oc1c(CCCCCC(C)C)cc([N+](=O)[O-])cc1[N+](=O)[O-] | 11.8% | 
C=CCOc1nc(OCC=C)nc(OCC=C)n1 | 0.807% | 
CCCCCCOC(=O)NC(=N)c1ccc(NCc2nc3cc(C(=O)N(CCC(=O)OCC)c4ccccn4)ccc3n2C)cc1 | -1.93% [at 53 µM] | 
CN1CCCC1 | -1.07% | 
CN(C)c1ccc(C=O)cc1 | 0.676% | 
O=S(=O)(O)c1cc(O)c2ccc(Nc3ccccc3)cc2c1 | 0.917% | 
Cn1c(=O)c2c(ncn2CC(=O)O)n(C)c1=O | 0.179% [at 53 µM] | 
CC1=CCC2C(C1)C2(C)C (stereo not drawn) | -0.9% | 
O=C(O)[C@H](O)c1ccccc1 | -13% [at 53 µM] | 
CCCCCCOc1ccc(N)cc1 | 4.46% | 
FC1(F)C(F)(F)C(F)(F)C2(F)C(F)(C1(F)F)C(F)(F)C(F)(F)C1(F)C(F)(F)C(F)(F)C(F)(F)C(F)(F)C12F (stereo not drawn) | -0.153% | 
